Laboratory results reported in PubChem BioAssay (Tox21).
A number with no mark means an inactive call. Results filed as inconclusive are left out. Entries that show only a call come without a potency. Calls of active or inactive are those of the source. Unless noted, calls come from the whole dose curve.

How the values were obtained:
[1] = Nuclear factor erythroid 2-related factor 2/antioxidant responsive element (Nrf2/ARE) small molecule agonists: qHTS cell viability counter screen in human keratinocytes (AID 1919968; active = well fitted curve in the direction sought with a large enough effect in the repeat runs; an effect the other way counts as inactive or inconclusive; note: nearly all actives have a fitted effect of over 55% in size)
Method in brief: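 KeratinoSens HaCaT cells, 1,500/well, preincubated 5 h, then exposed to compounds in DMSO for 23 h at 37 C/5% CO2. Viability read as CellTiter-Fluor fluorescence after 1 h, in the same wells as the ARE-luciferase read.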

[2] = Nuclear factor erythroid 2-related factor 2/antioxidant responsive element (Nrf2/ARE) small molecule agonists: luciferase reporter gene qHTS assay in human keratinocytes (AID 1919969); note: nearly all actives have a fitted effect of over 35% in size; note: potency is the fitted concentration of half-maximal effect
[3] = target: Gonadotropin-releasing hormone receptor (Homo sapiens) (UniProt P30968); assay: Human gonadotropin-releasing hormone receptor (GnRHR) small molecule agonists, calcium flux assay in GnRHR-HEK293 cells (AID 1920063); note: nearly all actives have a fitted effect of over 35% in size
Method in brief: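 HEK293 cells stably expressing human GnRHR were dye-loaded for 1 h at 37 C. Compound was added in agonist mode and fluorescence (Ex/Em 480/540) recorded kinetically for 3 min. Fifteen concentrations, triplicates.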

[4] = target: KiSS-1 receptor (Homo sapiens) (UniProt Q969F8); assay: Human kisspeptin (KISS1R) small molecule agonists, calcium flux assay in KISS1R-HEK293 cells (AID 1920064; active = well fitted curve in the direction sought with a large enough effect in the repeat runs; an effect the other way counts as inactive or inconclusive)
Method in brief: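 HEK293 cells stably expressing human KISS1R were loaded with calcium dye for 1 h at 37 C, then given compound; fluorescence (Ex/Em 480/540) was read kinetically for 3 min. Fifteen concentrations, triplicate.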

[5] = G protein-coupled receptor (GPCR) small molecule agonists, calcium flux assay: HEK293 wild type cell line counter screen (AID 1920065)
Method in brief: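 Wild-type HEK293 cells plated 18 h, loaded with calcium dye 1 h at 37 C, then compounds added in agonist mode (ATP as positive control). Kinetic fluorescence Ex/Em 480/540 recorded 3 min at 1 sec intervals; 15 concentrations, triplicate.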

[6] = p53 small molecule agonists, cell-based qHTS assay with human liver microsomes: qHTS cell viability counter screen (AID 1963579); note: nearly all actives have a fitted effect of over 45% in size
Method in brief: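 p53RE-bla cells (4,000/well) were pre-incubated 5 h at 37 C, then given compounds in DMSO plus human liver microsomes (0.5 mg/mL final) and NADPH (0.5 mg/mL final) for 16 h at 37 C. Viability was read by CellTiter-Glo luminescence.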

[7] = p53 small molecule agonists, cell-based qHTS assay with rat liver microsomes: qHTS cell viability counter screen (AID 1963580); note: nearly all actives have a fitted effect of over 45% in size
Method in brief: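 p53RE-bla HCT-116 cells (4,000/well) rested 5 h at 37 C, then given Tox21 compounds in DMSO with rat liver microsomes (0.5 mg/mL final) plus NADPH (0.5 mg/mL final) for 16 h at 37 C. Viability read by CellTiter-Glo luminescence after 30 min at room temperature.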

[8] = p53 small molecule agonists, cell-based qHTS assay: qHTS cell viability counter screen (AID 1963581); note: nearly all actives have a fitted effect of over 45% in size
Method in brief: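 p53RE-bla HCT-116 cells, compounds added 5 h after plating and incubated 16 h at 37 C. Cytotoxicity measured in the same wells as intracellular ATP by CellTiter-Glo luminescence after 30 min at room temperature.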

[9] = target: 5-hydroxytryptamine receptor 2A (Homo sapiens) (UniProt P28223); assay: 5-hydroxytryptamine receptor 2A (HTR2A) small molecule antagonists, cell-based qHTS assay (AID 1963586); note: nearly all actives have a fitted effect of over 45% in size
Method in brief: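 Antagonist-mode intracellular calcium assay: DOI (4 nM) added after 5 min compound pre-incubation at room temperature to dye-loaded HTR2A-CHO cells. Fluorescence followed for 3 min, sampled every second.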

[10] = target: 5-hydroxytryptamine receptor 2A (Homo sapiens) (UniProt P28223); assay: 5-hydroxytryptamine receptor 2A (HTR2A) small molecule agonists, cell-based qHTS assay (AID 1963587); note: nearly all actives have a fitted effect of over 30% in size
Method in brief: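 HTR2A-CHO cells, plated 18 h at 37 C/5% CO2, dye-loaded 1 h at 37 C; compounds in DMSO added by pin tool (agonist mode). Intracellular calcium flux read as kinetic fluorescence on FDSS over 2 min at 1 s intervals.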

[11] = target: Muscarinic acetylcholine receptor M1 (Homo sapiens) (UniProt P11229); assay: Cholinergic receptor muscarinic 1 (CHRM1) small molecule antagonists, cell-based qHTS assay (AID 1963588); note: nearly all actives have a fitted effect of over 40% in size
Method in brief: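 CHRM1-CHO calcium-flux assay, antagonist mode. Cells were seeded 18 h, dye-loaded 1 h at 37 C and given compound for 5 min at RT, then acetylcholine was added at 50nM. FDSS fluorescence was read 3 min; 15 concentrations, three runs.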

[12] = target: Muscarinic acetylcholine receptor M1 (Homo sapiens) (UniProt P11229); assay: Cholinergic receptor muscarinic 1 (CHRM1) small molecule agonists, cell-based qHTS assay (AID 1963589); note: nearly all actives have a fitted effect of over 35% in size
Method in brief: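 CHO cells stably expressing human CHRM1 were loaded with calcium dye for 1 h at 37 C, then compound was added in agonist mode. Intracellular calcium fluorescence was followed kinetically at 1 s intervals. Fifteen concentrations were tested in three independent runs.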

[13] = cAMP Responsive Elements (CRE) small molecule agonists, cell-based qHTS assay (AID 1963590)
Method in brief: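 CRE-bla HEK 293T cells, 2,000/well in DMEM with 10% dialyzed FBS and 25 mM HEPES, pre-incubated 18 h at 37 C, then exposed to compound 3 h at 37 C. Beta-lactamase reporter read with LiveBLAzer B/G FRET substrate after 2 h at room temperature.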

[14] = cAMP Responsive Elements (CRE) small molecule antagonists, cell-based qHTS assay (AID 1963591; active = well fitted inhibition curve with a large enough effect in the signal ratio in the repeat runs, not every such curve was filed as active; the % refers to the signal ratio)
Method in brief: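 CRE-bla HEK293T cells plated 18 h, then given compound plus NKH477 at 0.25 uM final for 3 h at 37C. Beta-lactamase reporter read with LiveBLAzer B/G FRET substrate after 2 h at room temperature.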

[15] = target: Beta-2 adrenergic receptor (Homo sapiens) (UniProt P07550); assay: Adrenergic beta2 receptor (ADRB2) small molecule antagonists, cell-based qHTS assay (AID 1963592); note: series mostly up to about 92 µM; nearly all actives have a fitted effect of over 50% in size
Method in brief: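 Cells (CHO, stable ADRB2 overexpression) incubated 18-20hr at 37C; compounds added from DMSO; agonist mix (1nM isoproterenol, 100uM IBMX, 25uM Ro-20-1724) added; 0.5hr RT; d2-cAMP and anti-cAMP-cryptate added; 1hr RT; 665/615 nm read.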

[16] = target: D(2) dopamine receptor (Homo sapiens) (UniProt P14416); assay: Dopamine D2 receptor (DRD2) small molecule agonists, cell-based qHTS assay (AID 1963594); note: nearly all actives have a fitted effect of over 35% in size
Method in brief: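 HEK293 cells stably expressing DRD2 were cultured 24 h at 37 C, then given Ro20-1724 (0.1 mM final) and compounds for 10 min at room temperature. NKH477 (200nM) was then added for 30 min. cAMP was read by HTRF.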

[17] = target: D(2) dopamine receptor (Homo sapiens) (UniProt P14416); assay: Dopamine D2 receptor (DRD2) small molecule antagonists, cell-based qHTS assay (AID 1963595; active = well fitted inhibition curve with a large enough effect in the signal ratio in the repeat runs, with a control signal flat; the % refers to the signal ratio)
Method in brief: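 HTRF cAMP read-out at 665 and 620 nm emission (340 nm excitation). Antagonist mode: compounds were tested against 12 nM quinpirole in DRD2-HEK293 cells, with 200 nM NKH477 raising cAMP and 0.1 mM Ro20-1724 blocking its breakdown.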

[18] = target: Beta-2 adrenergic receptor (Homo sapiens) (UniProt P07550); assay: Adrenergic beta2 receptor (ADRB2) small molecule agonists, cell-based qHTS assay (AID 1963593);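 note: CHO cells stably overexpressing human ADRB2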
Method in brief: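 CHO cells stably over-expressing ADRB2 were plated overnight at 37C, then dosed with compounds plus a stimulation mix containing 100uM IBMX and 25uM Ro-20-1724 for 0.5hr at room temperature. cAMP was measured by HTRF competition, 1hr.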

Sequence of Beta-2 adrenergic receptor (Homo sapiens) (P07550 whole entry, looked up): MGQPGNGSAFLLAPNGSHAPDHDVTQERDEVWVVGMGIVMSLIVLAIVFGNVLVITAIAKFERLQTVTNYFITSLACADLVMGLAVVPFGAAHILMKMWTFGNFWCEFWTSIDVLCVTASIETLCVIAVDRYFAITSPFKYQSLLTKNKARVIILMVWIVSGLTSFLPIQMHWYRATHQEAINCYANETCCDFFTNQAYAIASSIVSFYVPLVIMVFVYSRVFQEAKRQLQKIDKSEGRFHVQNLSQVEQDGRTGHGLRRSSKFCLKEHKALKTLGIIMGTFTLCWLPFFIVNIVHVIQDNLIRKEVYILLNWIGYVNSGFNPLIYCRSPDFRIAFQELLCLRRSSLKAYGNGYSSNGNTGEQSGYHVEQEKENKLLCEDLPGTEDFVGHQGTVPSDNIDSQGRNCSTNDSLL
Sequence of KiSS-1 receptor (Homo sapiens) (Q969F8 whole entry, looked up): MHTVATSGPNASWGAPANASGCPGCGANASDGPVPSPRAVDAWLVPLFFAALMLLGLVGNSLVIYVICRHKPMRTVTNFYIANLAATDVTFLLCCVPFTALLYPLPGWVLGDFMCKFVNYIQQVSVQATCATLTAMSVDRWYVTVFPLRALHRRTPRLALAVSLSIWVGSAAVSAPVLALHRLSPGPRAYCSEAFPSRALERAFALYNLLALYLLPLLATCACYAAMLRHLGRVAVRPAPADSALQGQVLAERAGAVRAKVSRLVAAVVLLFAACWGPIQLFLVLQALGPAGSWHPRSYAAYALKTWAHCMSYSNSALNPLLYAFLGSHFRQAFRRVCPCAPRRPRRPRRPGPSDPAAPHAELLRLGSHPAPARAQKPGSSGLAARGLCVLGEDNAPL
Sequence of 5-hydroxytryptamine receptor 2A (Homo sapiens) (P28223 whole entry, looked up): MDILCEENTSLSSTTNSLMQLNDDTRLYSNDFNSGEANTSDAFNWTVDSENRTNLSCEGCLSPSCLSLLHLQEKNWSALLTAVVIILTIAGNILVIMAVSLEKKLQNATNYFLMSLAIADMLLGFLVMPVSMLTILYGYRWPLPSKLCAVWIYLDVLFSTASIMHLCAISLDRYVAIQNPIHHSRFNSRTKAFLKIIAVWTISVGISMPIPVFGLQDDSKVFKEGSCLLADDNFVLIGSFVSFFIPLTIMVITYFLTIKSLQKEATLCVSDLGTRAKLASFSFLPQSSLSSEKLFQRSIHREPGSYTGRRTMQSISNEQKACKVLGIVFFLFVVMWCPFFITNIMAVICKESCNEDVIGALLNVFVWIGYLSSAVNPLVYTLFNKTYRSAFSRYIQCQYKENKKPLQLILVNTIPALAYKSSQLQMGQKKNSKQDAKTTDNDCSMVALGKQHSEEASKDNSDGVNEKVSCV
Sequence of Gonadotropin-releasing hormone receptor (Homo sapiens) (P30968 whole entry, looked up): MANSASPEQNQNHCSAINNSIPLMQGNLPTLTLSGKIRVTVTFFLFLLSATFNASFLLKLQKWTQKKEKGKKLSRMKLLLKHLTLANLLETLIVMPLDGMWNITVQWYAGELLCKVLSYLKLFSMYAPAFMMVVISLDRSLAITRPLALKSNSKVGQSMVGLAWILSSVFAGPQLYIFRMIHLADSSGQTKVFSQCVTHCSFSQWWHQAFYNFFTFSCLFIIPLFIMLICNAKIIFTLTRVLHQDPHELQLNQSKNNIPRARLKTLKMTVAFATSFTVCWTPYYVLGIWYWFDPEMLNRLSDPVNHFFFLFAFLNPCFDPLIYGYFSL
Sequence of Muscarinic acetylcholine receptor M1 (Homo sapiens) (P11229 whole entry, looked up): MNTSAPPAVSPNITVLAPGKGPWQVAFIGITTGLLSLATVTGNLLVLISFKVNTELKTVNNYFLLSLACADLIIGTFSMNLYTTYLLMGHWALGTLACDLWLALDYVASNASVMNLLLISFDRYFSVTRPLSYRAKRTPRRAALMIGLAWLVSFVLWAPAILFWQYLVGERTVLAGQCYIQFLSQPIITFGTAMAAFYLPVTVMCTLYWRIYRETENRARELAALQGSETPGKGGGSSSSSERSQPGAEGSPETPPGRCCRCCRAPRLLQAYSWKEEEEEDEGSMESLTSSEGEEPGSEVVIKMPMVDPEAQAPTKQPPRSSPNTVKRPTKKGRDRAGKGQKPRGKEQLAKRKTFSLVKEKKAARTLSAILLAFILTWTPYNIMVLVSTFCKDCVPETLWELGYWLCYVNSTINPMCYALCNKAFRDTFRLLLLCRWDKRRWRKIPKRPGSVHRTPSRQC
Sequence of D(2) dopamine receptor (Homo sapiens) (P14416 whole entry, looked up): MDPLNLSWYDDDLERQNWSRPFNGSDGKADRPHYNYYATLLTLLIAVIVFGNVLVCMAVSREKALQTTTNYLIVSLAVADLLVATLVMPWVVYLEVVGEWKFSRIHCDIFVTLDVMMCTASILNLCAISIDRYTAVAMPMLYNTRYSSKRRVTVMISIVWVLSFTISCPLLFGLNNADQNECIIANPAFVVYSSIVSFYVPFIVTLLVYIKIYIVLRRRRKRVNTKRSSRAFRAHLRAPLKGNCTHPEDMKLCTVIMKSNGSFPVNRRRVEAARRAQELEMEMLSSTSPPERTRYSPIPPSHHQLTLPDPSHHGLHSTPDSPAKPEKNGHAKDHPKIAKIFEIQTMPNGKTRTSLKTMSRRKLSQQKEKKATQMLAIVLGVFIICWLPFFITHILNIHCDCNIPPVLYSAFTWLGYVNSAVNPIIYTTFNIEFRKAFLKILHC

## CCCNC(C)(C)COC(=O)c1ccccc1
[1]
  Potency: inactive
[2]
  Potency: inactive
[3]
  Potency: inactive
[4]
  Potency: inactive
[5]
  Potency: inactive
[6]
  Potency: inactive
[7]
  Potency: inactive
[8]
  Potency: inactive
[9]
  Potency: inactive
[10]
  Potency: inactive
[11]
  Potency: inactive
[12]
  Potency: inactive
[13]
  Potency: inactive
[14]
  Potency: inactive
[15]
  Potency: inactive
[16]
  Potency: inactive
[17]
  Potency: inactive

## CCCCCCCCCCCCCC(=O)OC
[1]
  Potency: inactive
[2]
  Potency: inactive
[3]
  Potency: inactive
[4]
  Potency: inactive
[5]
  Potency: inactive
[6]
  Potency: inactive
[7]
  Potency: inactive
[8]
  Potency: inactive
[9]
  Potency: inactive
[10]
  Potency: inactive
[11]
  Potency: inactive
[12]
  Potency: inactive
[13]
  Potency: inactive
[14]
  Potency: inactive
[15]
  Potency: inactive
[17]
  Potency: inactive

## Cc1nc2ccccc2c(=O)o1
[1]
  Potency: inactive
[2]
  Potency: inactive
[3]
  Potency: inactive
[4]
  Potency: inactive
[5]
  Potency: inactive
[6]
  Potency: inactive
[7]
  Potency: inactive
[8]
  Potency: inactive
[9]
  Potency: inactive
[10]
  Potency: inactive
[11]
  Potency: inactive
[12]
  Potency: inactive
[14]
  Potency: inactive
[15]
  Potency: inactive
[16]
  Potency: inactive
[17]
  Potency: inactive

## Nc1cc(Cl)cc(S(=O)(=O)O)c1O
[1]
  Potency: inactive
[2]
  Potency: inactive
[3]
  Potency: inactive
[4]
  Potency: inactive
[5]
  Potency: inactive
[6]
  Potency: inactive
[7]
  Potency: inactive
[8]
  Potency: inactive
[9]
  Potency: inactive
[10]
  Potency: inactive
[11]
  Potency: inactive
[12]
  Potency: inactive
[14]
  Potency: inactive
[15]
  Potency: inactive
[16]
  Potency: inactive

## CC1(C)[C@@H](OC(=O)CCC(=O)O)CC[C@]2(C)[C@H]3C(=O)C=C4[C@@H]5C[C@@](C)(C(=O)O)CC[C@]5(C)CC[C@@]4(C)[C@]3(C)CC[C@@H]12
[1]
  Potency: inactive
[2]
  Potency: inactive
[3]
  Potency: inactive
[4]
  Potency: inactive
[5]
  Potency: inactive
[6]
  Potency: inactive
[7]
  Potency: inactive
[8]
  Potency: inactive
[9]
  Potency: inactive
[10]
  Potency: inactive
[11]
  Potency: inactive
[12]
  Potency: inactive
[13]
  Potency: inactive
[15]
  Potency: inactive
[17]
  Potency: inactive

## CC(C)(C)OC(=O)c1ccc(O)cc1
[1]
  Potency: inactive
[2]
  Potency: 61.1 µM (active)
[3]
  Potency: inactive
[4]
  Potency: inactive
[5]
  Potency: inactive
[6]
  Potency: inactive
[7]
  Potency: inactive
[8]
  Potency: inactive
[9]
  Potency: inactive
[10]
  Potency: inactive
[11]
  Potency: inactive
[12]
  Potency: inactive
[13]
  Potency: inactive
[15]
  Potency: inactive
[18]
  Potency: inactive
[16]
  Potency: inactive
[17]
  Potency: inactive

## COc1ccc(CCO)cc1
[1]
  Potency: inactive
[2]
  Potency: inactive
[3]
  Potency: inactive
[4]
  Potency: inactive
[5]
  Potency: inactive
[6]
  Potency: inactive
[7]
  Potency: inactive
[8]
  Potency: inactive
[9]
  Potency: inactive
[10]
  Potency: inactive
[11]
  Potency: inactive
[12]
  Potency: inactive
[14]
  Potency: inactive
[15]
  Potency: inactive
[18]
  Potency: inactive
[16]
  Potency: inactive
[17]
  Potency: inactive

## c1ccc2c(c1)CCCC2C1=NCCN1 (centres undefined)
[1]
  Potency: inactive
[2]
  Potency: inactive
[3]
  Potency: inactive
[4]
  Potency: inactive
[5]
  Potency: inactive
[6]
  Potency: inactive
[7]
  Potency: inactive
[8]
  Potency: inactive
[9]
  Potency: inactive
[10]
  Potency: inactive
[11]
  Potency: inactive
[12]
  Potency: inactive
[13]
  Potency: inactive
[14]
  Potency: inactive
[18]
  Potency: inactive
[16]
  Potency: inactive
